# Test results published in PMC8384837, “Expanding the binding specificity for RNA recognition by a PUF domain”.
# Experiments:
# Experiment in all cases: yeast three-hybrid, YBZ-1, SC-Leu-His + 0.5 mM 3-AT, 4 days
# Conditions in all cases: tags: N-Gal4 AD-HA kept; label: inside an RPR1-promoter hybrid RNA with tandem MS2 sites; ssRNA
# PUM1 PUF domain R3-PWH = PUM1 PUF domain R3-PWH (Homo sapiens, UniProt Q14671 828-1176, C935P;R936W;Q939H)
# Summary of the method: (§1)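 Matching RNA elements and Pumilio-1 PUF domain libraries, randomized at the three base-contacting residues of every repeat, were co-expressed from a centromeric plasmid in strain YBZ-1 (LexA–MS2 coat fusion, HIS3 reporter). The repeat regions were PCR-amplified and Illumina-sequenced from cells grown four days on SC-Leu (input) or SC-Leu-His + 0.5 mM 3-AT (selection). The interaction score is the log change in variant frequency from input to selection. It is computed in log2, with a pseudocount of 1 for absent variants.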
# PUM1 PUF domain R3-RNE = PUM1 PUF domain R3-RNE (Homo sapiens, UniProt Q14671 828-1176, C935R;R936N;Q939E)
# Summary of the method: as §1
# PUM1 PUF domain R3-EFL = PUM1 PUF domain R3-EFL (Homo sapiens, UniProt Q14671 828-1176, C935E;R936F;Q939L)
# Summary of the method: as §1
# PUM1 PUF domain R8-IFR = PUM1 PUF domain R8-IFR (Homo sapiens, UniProt Q14671 828-1176, N1122I;Y1123F;Q1126R)
# Summary of the method: as §1
# PUM1 PUF domain R6-NHR = target: T1, PUM1 PUF domain R6-NHR (Homo sapiens, UniProt Q14671 828-1176, Y1044H;Q1047R)
# T1 sequence: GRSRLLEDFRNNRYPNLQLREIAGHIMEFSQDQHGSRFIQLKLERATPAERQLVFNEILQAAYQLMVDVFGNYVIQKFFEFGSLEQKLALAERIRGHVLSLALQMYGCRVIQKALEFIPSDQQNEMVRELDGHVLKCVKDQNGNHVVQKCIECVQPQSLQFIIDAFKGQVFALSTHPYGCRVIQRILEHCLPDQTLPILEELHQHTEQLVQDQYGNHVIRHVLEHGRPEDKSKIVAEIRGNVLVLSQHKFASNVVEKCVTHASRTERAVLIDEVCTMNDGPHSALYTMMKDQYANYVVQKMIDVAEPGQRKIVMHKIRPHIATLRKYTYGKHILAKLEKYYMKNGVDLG
# Summary of the method: as §1
sequence,measurement,setting,value
GGCUAGAACUAGUGGAUCCCCCGGCGCCCGGCGGCUCGAGCCCGGGUAAGUGUAAUUAGUCUGCAUGCCGCCGGGCGCCAUGCCUGCAGGUCGACUCUAGAAAACAUG,binding signal,PUM1 PUF domain R3-PWH,4.06 log2 enrichment (interaction score)
same,binding signal,PUM1 PUF domain R3-RNE,2.81 log2 enrichment (interaction score)
same,binding signal,PUM1 PUF domain R3-EFL,2.29 log2 enrichment (interaction score)
GGCUAGAACUAGUGGAUCCCCCGGCGCCCGGCGGCUCGAGCCCGGGUAAGCGUAAAUAGUCUGCAUGCCGCCGGGCGCCAUGCCUGCAGGUCGACUCUAGAAAACAUG,binding signal,PUM1 PUF domain R8-IFR,4.56 log2 enrichment (interaction score)
GGCUAGAACUAGUGGAUCCCCCGGCGCCCGGCGGCUCGAGCCCGGGUAAGUGCAAAUAGUCUGCAUGCCGCCGGGCGCCAUGCCUGCAGGUCGACUCUAGAAAACAUG,binding signal,PUM1 PUF domain R6-NHR,5.94 log2 enrichment (interaction score)
